Results filed as inconclusive are left out. Calls of active or inactive are those of the source. The call rests on the fitted dose curve; in most records, active means well fitted curve in the direction sought with a large enough effect; inconclusive means small, poorly fitted or top-dose-only effect, or another doubt; inactive means no such curve, though single readings can be large; an effect the other way counts as inactive or inconclusive.
Key:
[1] = Quantitative High-Throughput drug screen in 47 multiple myeloma cell lines against the NCATS MIPE library collection: KMS20_JCRB cell viability assay (AID 1918973); further: nearly all actives have a fitted effect of over 45% in size
Method in brief: (§1)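 CellTiter-Glo luminescence (ATP) after 48 h compound exposure, 37C/5% CO2; 500 cells/well; MIPE 4.0 approved/investigational drugs pinned in; DMSO = 100%, media only = 0% viability.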

[2] = Quantitative High-Throughput drug screen in 47 multiple myeloma cell lines against the NCATS MIPE library collection: KMS21BM_JCRB cell viability assay (AID 1918974); details: ATP luminescence, 48 h; viability: at 45.8 µM (top of the series) unless noted
Method in brief: as §1

[3] = Quantitative High-Throughput drug screen in 47 multiple myeloma cell lines against the NCATS MIPE library collection: MMM1_PLB cell viability assay (AID 1918976); further: nearly all actives have a fitted effect of over 35% in size
Method in brief: (§2)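 ATP-based CellTiter-Glo luminescence after 48 h drug exposure (37 °C, 5% CO2) of 500 myeloma cells per well. DMSO-only wells set 100% viability, media-only wells 0%; MIPE 4.0 library added by pin tool.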

[4] = Quantitative High-Throughput drug screen in 47 multiple myeloma cell lines against the NCATS MIPE library collection: MOLP8_DSMZ cell viability assay (AID 1918977); further: nearly all actives have a fitted effect of over 45% in size
Method in brief: as §2

[5] = Quantitative High-Throughput drug screen in 47 multiple myeloma cell lines against the NCATS MIPE library collection: NCIH929_DSMZ cell viability assay (AID 1918978); further: nearly all actives have a fitted effect of over 35% in size
Method in brief: as §2

[6] = Quantitative High-Throughput drug screen in 47 multiple myeloma cell lines against the NCATS MIPE library collection: MM1S_ATCC cell viability assay (AID 1918980); further: nearly all actives have a fitted effect of over 45% in size
Method in brief: as §2

[7] = Quantitative High-Throughput drug screen in 47 multiple myeloma cell lines against the NCATS MIPE library collection: MM1R_ATCC cell viability assay (AID 1918981); further: nearly all actives have a fitted effect of over 35% in size
Method in brief: as §2

[8] = Quantitative High-Throughput drug screen in 47 multiple myeloma cell lines against the NCATS MIPE library collection: KMS34_JCRB cell viability assay (AID 1918985); further: nearly all actives have a fitted effect of over 40% in size
Method in brief: as §2

[9] = Quantitative High-Throughput drug screen in 47 multiple myeloma cell lines against the NCATS MIPE library collection: OCIMY7_PLB cell viability assay (AID 1918987); further: nearly all actives have a fitted effect of over 65% in size
Method in brief: as §2

[10] = Quantitative High-Throughput drug screen in 47 multiple myeloma cell lines against the NCATS MIPE library collection: OCIMY5_PLB cell viability assay (AID 1918988); further: nearly all actives have a fitted effect of over 65% in size
Method in brief: as §2

[11] = Quantitative High-Throughput drug screen in 47 multiple myeloma cell lines against the NCATS MIPE library collection: OPM1_PLB cell viability assay (AID 1918989); further: nearly all actives have a fitted effect of over 40% in size
Method in brief: as §2

[12] = Quantitative High-Throughput drug screen in 47 multiple myeloma cell lines against the NCATS MIPE library collection: SKMM1_PLB cell viability assay (AID 1919863); details: SKMM1 myeloma viability, CellTiter-Glo ATP, 48 h; viability: hits give low values; further: nearly all actives have a fitted effect of over 35% in size
Method in brief: as §2

[13] = Quantitative High-Throughput drug screen in 47 multiple myeloma cell lines against the NCATS MIPE library collection: U266_ATCC cell viability assay (AID 1919864); further: nearly all actives have a fitted effect of over 35% in size
Method in brief: as §2

[14] = Quantitative High-Throughput drug screen in 47 multiple myeloma cell lines against the NCATS MIPE library collection: XG6_PLB cell viability assay (AID 1919865); further: nearly all actives have a fitted effect of over 40% in size
Method in brief: as §2

[15] = Quantitative High-Throughput drug screen in 47 multiple myeloma cell lines against the NCATS MIPE library collection: XG1_PLB cell viability assay (AID 1919866); further: nearly all actives have a fitted effect of over 35% in size
Method in brief: as §2

[16] = Quantitative High-Throughput drug screen in 47 multiple myeloma cell lines against the NCATS MIPE library collection: KMS26_JCRB cell viability assay (AID 1918975); further: nearly all actives have a fitted effect of over 45% in size
Method in brief: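 qHTS of the MIPE 4.0 collection: 500 myeloma cells/well, 48 h drug exposure at 37C in 5% CO2, then CellTiter-Glo for 5 min at room temperature before luminescence reading.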

[17] = Quantitative High-Throughput drug screen in 47 multiple myeloma cell lines against the NCATS MIPE library collection: OCIMY1_PLB cell viability assay (AID 1918979); further: nearly all actives have a fitted effect of over 35% in size
Method in brief: as §2

[18] = Quantitative High-Throughput drug screen in 47 multiple myeloma cell lines against the NCATS MIPE library collection: LP1_DSMZ cell viability assay (AID 1918982); further: nearly all actives have a fitted effect of over 35% in size
Method in brief: as §2

[19] = Quantitative High-Throughput drug screen in 47 multiple myeloma cell lines against the NCATS MIPE library collection: KMS28PE_JCRB cell viability assay (AID 1918983); further: nearly all actives have a fitted effect of over 35% in size
Method in brief: as §2

[20] = Quantitative High-Throughput drug screen in 47 multiple myeloma cell lines against the NCATS MIPE library collection: L363_DSMZ cell viability assay (AID 1918984); further: nearly all actives have a fitted effect of over 40% in size
Method in brief: as §2
Potency means the concentration at half of the fitted maximal effect.

Cn1cncc1[C@@](N)(c1ccc(Cl)cc1)c1ccc2c(c1)c(-c1cccc(Cl)c1)cc(=O)n2C
active: Potency [1] 11800 nM | Potency [2] 16600 nM | Potency [3] 14800 nM | Potency [4] 7430 nM | Potency [5] 5260 nM | Potency [6] 6620 nM | Potency [7] 23500 nM | Potency [8] 833 nM | Potency [9] 14.8 nM | Potency [10] 7430 nM | Potency [11] 16600 nM | Potency [12] 13200 nM | Potency [13] 23500 nM | Potency [14] 1870 nM | Potency [15] 332 nM

CCn1nnc2c(N3CCOCC3)nc(-c3ccc(NC(=O)Nc4ccc(C(=O)N5CCN(C)CC5)cc4)cc3)nc21
active: Potency [1] 23.5 nM | Potency [16] 41.8 nM | Potency [3] 33.2 nM | Potency [4] 3.7 nM | Potency [5] 6.6 nM | Potency [17] 5260 nM | Potency [6] 33.2 nM | Potency [7] 46.9 nM | Potency [18] 46.9 nM | Potency [19] 5.9 nM | Potency [8] 148 nM | Potency [9] 3720 nM | Potency [10] 469 nM | Potency [11] 5.9 nM | Potency [12] 59 nM

CC(C)(C)c1cc(C(C)(C)C)c(NC(=O)c2c[nH]c3ccccc3c2=O)cc1O
inactive: Potency [1] | Potency [2] | Potency [5] | Potency [17] | Potency [6] | Potency [18] | Potency [19] | Potency [8] | Potency [11] | viability [12] 97.5% | Potency [13] | Potency [14]

CC(C)[C@H](C(=O)Nc1ccc(C(=O)NO)cc1)c1ccccc1
active: Potency [1] 833 nM | Potency [2] 105 nM | Potency [16] 3320 nM | Potency [4] 526 nM | Potency [5] 526 nM | Potency [17] 1180 nM | Potency [7] 526 nM | Potency [18] 743 nM | Potency [19] 833 nM | Potency [8] 264 nM | Potency [9] 418 nM | Potency [10] 526 nM | Potency [11] 469 nM | Potency [12] 1180 nM | Potency [13] 935 nM | Potency [14] 2350 nM | Potency [15] 833 nM

NC(=O)Nc1cc(-c2cccc(F)c2)sc1C(=O)N[C@H]1CCCNC1
active: Potency [1] 662 nM | Potency [2] 235 nM | Potency [16] 11800 nM | Potency [3] 4690 nM | Potency [4] 118 nM | Potency [17] 4690 nM | Potency [6] 132 nM | Potency [7] 148 nM | Potency [20] 16.6 nM | Potency [8] 93.5 nM | Potency [9] 264 nM | Potency [10] 74.3 nM | Potency [11] 296 nM | Potency [12] 7430 nM | Potency [13] 5900 nM | Potency [14] 83.3 nM | Potency [15] 187 nM

COc1ccc(-c2cc3c(C)nc(N)nc3n(C3CCC(OCCO)CC3)c2=O)cn1 (stereo not drawn)
active: Potency [1] 26.4 nM | Potency [16] 148 nM | Potency [3] 14.8 nM | Potency [4] 37.2 nM | Potency [5] 9.3 nM | Potency [17] 83.3 nM | Potency [6] 37.2 nM | Potency [7] 14.8 nM | Potency [18] 14.8 nM | Potency [19] 33.2 nM | Potency [20] 10.5 nM | Potency [8] 74.3 nM | Potency [9] 118 nM | Potency [10] 83.3 nM | Potency [11] 46.9 nM | Potency [12] 13.2 nM | Potency [13] 264 nM | Potency [14] 66.2 nM | Potency [15] 18.7 nM

Cc1cc(Nc2cc(NC(=O)c3c(Cl)cccc3Cl)ccn2)nc(N)n1
active: Potency [1] 10500 nM | Potency [2] 418 nM | Potency [16] 16600 nM | Potency [4] 23500 nM | Potency [5] 9350 nM | Potency [6] 209 nM | Potency [18] 418 nM | Potency [19] 26400 nM | Potency [20] 1660 nM | Potency [8] 1180 nM | Potency [9] 590 nM | Potency [13] 6620 nM | Potency [14] 4690 nM | Potency [15] 1180 nM

Cc1nc(N)ncc1-c1nc(N2CCOCC2)c2sc(C(C)(C)O)cc2n1
active: Potency [1] 1320 nM | Potency [2] 1050 nM | Potency [16] 526 nM | Potency [3] 148 nM | Potency [4] 118 nM | Potency [17] 105 nM | Potency [7] 1320 nM | Potency [20] 74.3 nM | Potency [8] 1660 nM | Potency [9] 1180 nM | Potency [10] 662 nM | Potency [11] 1180 nM | Potency [12] 166 nM | Potency [13] 5260 nM | Potency [14] 3320 nM | Potency [15] 1660 nM

COc1cccc2nc(-c3cccs3)nc(NN3C(=O)C=C(C)C3=O)c12
active: Potency [1] 59 nM | Potency [2] 235 nM | Potency [16] 2960 nM | Potency [3] 5900 nM | Potency [5] 235 nM | Potency [17] 187 nM | Potency [6] 418 nM | Potency [7] 187 nM | Potency [18] 187 nM | Potency [19] 2640 nM | Potency [8] 29.6 nM | Potency [9] 26.4 nM | Potency [10] 41.8 nM | Potency [11] 83.3 nM | Potency [12] 1050 nM | Potency [13] 118 nM | Potency [14] 83.3 nM | Potency [15] 26.4 nM

— PubChem BioAssay (NCATS)
